Measured values published in PMC4336329 (PLoS ONE, 2015).
About 14,000 (4.5%) of roughly 310,000 compounds showed an effect of 50% or more. The effect is printed as a negative number. The sample as a whole holds a higher share of strong results than the screen did.

What follows are molecules tested against human ether-à-go-go-related gene (hERG) potassium channel (human, UniProt Q12809) (assay: primary screen, population patch clamp on CHO cells stably expressing hERG; higher = less effect of the substance).
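Also: peak tail current of the secondary pulse compared with the same well before compound.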

human ether-à-go-go-related gene (hERG) potassium channel, sequence (Q12809 whole entry, looked up): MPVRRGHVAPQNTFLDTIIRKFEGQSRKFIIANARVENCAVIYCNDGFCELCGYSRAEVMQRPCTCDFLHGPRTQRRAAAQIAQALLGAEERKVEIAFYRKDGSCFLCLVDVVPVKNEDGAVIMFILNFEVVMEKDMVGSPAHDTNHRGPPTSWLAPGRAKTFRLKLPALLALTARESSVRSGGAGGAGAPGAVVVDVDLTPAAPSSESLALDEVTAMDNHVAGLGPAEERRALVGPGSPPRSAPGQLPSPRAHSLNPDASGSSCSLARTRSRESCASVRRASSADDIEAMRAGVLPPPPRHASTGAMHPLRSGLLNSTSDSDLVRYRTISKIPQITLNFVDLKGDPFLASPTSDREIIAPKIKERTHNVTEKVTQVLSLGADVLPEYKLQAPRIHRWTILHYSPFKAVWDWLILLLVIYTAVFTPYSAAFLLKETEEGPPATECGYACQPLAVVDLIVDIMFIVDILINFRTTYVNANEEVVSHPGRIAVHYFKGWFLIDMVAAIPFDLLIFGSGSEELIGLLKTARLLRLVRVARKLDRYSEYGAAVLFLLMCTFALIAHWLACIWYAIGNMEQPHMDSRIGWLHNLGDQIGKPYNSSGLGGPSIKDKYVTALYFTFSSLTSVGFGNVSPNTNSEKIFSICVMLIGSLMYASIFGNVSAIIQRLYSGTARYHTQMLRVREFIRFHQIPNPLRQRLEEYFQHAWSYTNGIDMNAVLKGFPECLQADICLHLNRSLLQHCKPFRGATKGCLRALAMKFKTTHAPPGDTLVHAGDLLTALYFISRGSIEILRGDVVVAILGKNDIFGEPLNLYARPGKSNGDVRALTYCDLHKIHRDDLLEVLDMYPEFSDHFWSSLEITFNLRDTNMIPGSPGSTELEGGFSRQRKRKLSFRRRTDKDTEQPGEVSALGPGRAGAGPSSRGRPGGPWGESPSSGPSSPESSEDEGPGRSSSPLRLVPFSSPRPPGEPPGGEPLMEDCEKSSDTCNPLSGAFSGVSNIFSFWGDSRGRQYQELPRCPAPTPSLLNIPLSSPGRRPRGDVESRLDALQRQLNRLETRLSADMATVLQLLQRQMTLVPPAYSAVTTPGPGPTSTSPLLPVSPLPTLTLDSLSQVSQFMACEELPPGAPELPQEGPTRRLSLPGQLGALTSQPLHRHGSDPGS

Compound	hERG current change (%, negative = inhibition) at 10uM [%]
c1ccc2[nH]c(N3CCOCC3)nc2c1	8.82
COc1ccc(CCNC(=O)c2nc3ncccn3n2)cc1OC	18.6
Cc1ccccc1NC(=O)Cc1nnc(N)s1	11.3
Cc1ccccc1C(=O)Nc1ccnn1C1CCN(Cc2ccccn2)CC1	-33.9
OCCCNC(=S)Nc1ccc(Oc2ccccc2)cc1	1.06
O=c1[nH]cc(S(=O)(=O)N2CCOCC2)c(=O)[nH]1	-7.17
CCOC(=O)c1c2c3c(cccc3[nH]c1=O)C(=O)c1ccccc1-2	17.6
CCOc1cccc(CN2CCCC(C(=O)c3cc(Cl)ccc3OC)C2)c1O (stereo not drawn)	-64.3
CC1CN(S(=O)(=O)c2cccc(C(=O)N(CCc3ccccc3)Cc3ccccc3)c2)CC(C)O1 (stereo not drawn)	-7
CCC(=O)Nc1sc2c(c1C(N)=O)CCN(C(C)=O)C2	10.7
CCOC(=O)c1cnc(SC)nc1Oc1cccc(NS(=O)(=O)c2ccc(F)cc2)c1	-71.2
CCC(=O)N(CCc1ccccc1C)Cc1cc2ccc(C)cc2[nH]c1=O	9.02
Fc1ccccc1N1CCN(Cc2ccc3c(c2)OCO3)CC1	-26.8
O=S(=O)(c1ccccc1)N(CC(O)CN1CCCC1)c1ccccc1 (stereo not drawn)	-19
O=C(O)COCC(=O)N1CCc2c([nH]c3ccccc23)C1C(F)(F)F (stereo not drawn)	2.14
CCOC(=O)N1CCN(Cc2nc3ccc([N+](=O)[O-])cc3c(=O)n2-c2ccccc2F)CC1	-69.9
COc1ccc(NC(=S)NCCSc2ccc(C)cc2)c(OC)c1	5.2
Cc1ccc(-c2nc(CN3CCCCC3c3cccc(F)c3)c(C)o2)o1 (stereo not drawn)	44.7
COc1ccccc1NC(=O)c1nnn(Cc2ccccc2)c1NC(=O)C(F)(F)F	-53
CCOc1cc(C(=O)N/N=C/c2ccoc2)cc(OCC)c1OCC	5.67
O=C(COC(=O)c1cccnc1Nc1ccccc1F)NCCN1C(=O)CSC1=O	-27.7
CCCC/C(O)=C1\C(=O)CCCC1=NCCc1c(C)[nH]c2ccccc12	-12
CC(C)=CCN1CCN(Cc2cccn2-c2nccs2)CC1CCO (stereo not drawn)	-34.1

Compound	hERG current change (%, negative = inhibition) at 10uM [%]
COc1cccc(-c2nnc(SCC(=O)Nc3ccc(OC)c(OC)c3)n2N)c1	14.3
Cc1ccc(-n2nc3c(c2NC(=O)CC(C)C)CS(=O)(=O)C3)c(C)c1	25
O=C(Cc1ccc([N+](=O)[O-])cc1)N1CCN(Cc2ccc3c(c2)OCO3)CC1	-45.5
O=C1CN(C(=O)c2ccccc2F)C(c2ccc(F)cc2)c2cc(F)ccc2N1 (stereo not drawn)	-11.7
COc1ccc2ccccc2c1-c1sc(Nc2ccccc2)n[n+]1-c1ccc(F)cc1.[Cl-]	-57.4
O=C(CSc1ccc2nnc(CCNC(=O)c3ccccc3)n2n1)NCc1ccccc1	-8.24
O=C(Cn1ncc2c([nH]c3ccccc32)c1=O)Nc1ccc(CN2CCCCC2)cc1	-65.8
CCN(CC)CCNC(=O)c1cc2c(s1)-c1ccccc1SC2	-77.8
CCOC(=O)C1(Cc2cccc(OC)c2)CCN(Cc2cc(OC)ccc2OC)CC1	-67.2
COc1ccc(-n2nc3c(N4CCC(C(=O)N5CCC(C)CC5)CC4)nnc(C)c3c2C)cc1	-46.3
C(=C\c1ccccc1)/C=N/Nc1nc(N2CCOCC2)nc(N2CCOCC2)n1	-9.68
COc1ccc(CN(C)C(=O)COC(=O)c2c(C)nn(-c3ccc(F)cc3)c2Cl)cc1	-71.1
CCN(CC)CCCOC(=O)C(OC)(c1ccccc1)c1ccccc1.Cl	-27.9
CSCCC1NC2(C(=O)Nc3ccc(Cl)cc32)[C@@H]2C(=O)N(C3CCCC3)C(=O)[C@H]12 (stereo partly drawn)	-8.3
O=C(O)c1ccccc1-n1c2ccccc2c2ccccc21	19
CCOC(=O)C1=C(N)N2C(=O)C(C)SC2=C(C(=O)OCC)C1c1cc(OC)c(OC)c(OC)c1 (stereo not drawn)	1.27
N#Cc1ccc(CN2CCN(C(=O)c3ccc(S(=O)(=O)NCc4ccco4)cc3)CC2)cc1	-59.8
COC(=O)C1CCN(Cc2c(C(=O)N3C[C@@H](C)O[C@@H](C)C3)nc3ccc(Cl)cn23)CC1	21.1
Cc1noc(C)c1S(=O)(=O)N1CCC(C(=O)N2CCN(c3ccc(Cl)cc3)CC2)CC1	-51.7
Cc1ccc(-n2cc(CNCCN3CCOC3=O)c(-c3cccc(C)c3)n2)cc1	-69.1
Cl.Clc1ccc(CNCC2CCCO2)c(Cl)c1 (stereo not drawn)	-2.74
COc1ccc(CNCc2ccc(C(F)(F)F)cc2)cc1OC.O=C(O)C(=O)O	6.54
